Consider 94 molecules from PubChem BioAssay AID488896 (Broad Institute, 2010).

Among all 320,000 compounds or so, about 3,100 (0.97%) were called active. This is one part of a sample in which actives are shown more often than they occur.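 The calls were made as follows: active = mean replicate inhibition of at least 70% and a set share of replicates each scoring 70 or more; inconclusive = meets just one of the two criteria; inactive = fails both criteria.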

What is called inhibition is the change of the read-out against control, counted positive when it falls.

Chain of Scavenger receptor class B member 1 (Mus musculus) (Q61009 whole entry, looked up): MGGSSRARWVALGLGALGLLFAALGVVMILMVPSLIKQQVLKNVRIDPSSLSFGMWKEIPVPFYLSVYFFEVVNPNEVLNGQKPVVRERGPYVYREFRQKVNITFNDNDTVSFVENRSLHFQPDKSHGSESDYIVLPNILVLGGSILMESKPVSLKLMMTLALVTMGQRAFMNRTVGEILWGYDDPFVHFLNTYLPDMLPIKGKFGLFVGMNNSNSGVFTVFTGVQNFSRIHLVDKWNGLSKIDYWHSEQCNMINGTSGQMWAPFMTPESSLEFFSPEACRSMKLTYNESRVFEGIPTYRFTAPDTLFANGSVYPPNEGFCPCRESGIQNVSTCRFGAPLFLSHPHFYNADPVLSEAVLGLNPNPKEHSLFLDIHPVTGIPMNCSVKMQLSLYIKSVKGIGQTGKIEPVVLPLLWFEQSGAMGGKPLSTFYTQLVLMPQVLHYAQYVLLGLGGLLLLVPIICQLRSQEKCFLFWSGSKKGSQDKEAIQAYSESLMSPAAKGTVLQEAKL

The test addresses Scavenger receptor class B member 1 (Mus musculus) (UniProt Q61009). Put plainly: inhibitors of SR-BI mediated HDL lipid uptake, primary screen, ldlA[mSR-BI] cells, fluorescence, single point (AID 488896).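 Also: 0% = median of neutral control wells and 100% = median of positive control wells.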 The note with it: ldlA[mSR-BI] CHO cells, DiI-HDL uptake fluorescence, 3 h; at 12.5 µM; hits give high values.
`O=C(Nc1ccccc1)c1ccc2c(c1)OCCCO2`: the inhibition is -9.51% (inactive).
With `CCN1/C(=C/C(=S)Nc2ccccc2)Sc2ccccc21`, the inhibition is 80.2% (active).
As for `O=C(N/N=C/c1ccccc1O)C1CCCC1`, the inhibition is 4.81% (inactive).
As for `C=CCNC(=O)c1cc(-c2ccccc2O)on1`, the inhibition was 44.1% (inactive).
Take `COCCOC(=O)c1[nH]c2c(c1C)C(=O)CC(c1ccc(OC)cc1)C2` (centres undefined): the inhibition was 41.6% (inactive).
For the molecule `c1ccc(CCc2ccccn2)cc1`, the inhibition is -7.77% (inactive).
Turning to `CN=c1scc(-c2cc(OC)ccc2OC)n1/N=C/c1c(C)[nH]c2ccccc12`, the inhibition was 77.2% (active).
Consider `Cc1cccc(NC(=O)Nc2ccc(OCc3ccccc3)cc2)n1`, for which the inhibition was 17.6% (inactive).
In the case of `Cc1ccc(C)c(S(=O)(=O)N(C)c2ccc(OC(=O)C3CCN(C(=O)c4ccc(F)cc4)CC3)cc2)c1`, the inhibition is 12.3% (inactive).
Consider `O=C1OCC2=C1C(c1ccc(Cl)cc1)c1cc3c(cc1O2)OCO3` (centres undefined), for which the inhibition is 14% (inactive).
For the molecule `c1ccc2c(c1)OC1OC2Oc2ccccc21`, the inhibition is -7.46% (inactive).
`COc1ccc(-c2sc3ccc(OC)cc3c2C#Cc2ccccn2)cc1`: the inhibition was 56.6% (inactive).
Regarding `CCN(CC)CCCC(C)n1c2nc(=O)[nH]c(=O)c-2nc2cc(Cl)ccc21` (centres undefined), the inhibition was 9.9% (inactive).
With `Cc1cc(C(=O)CSc2nc(N)cc(=O)[nH]2)c(C)n1Cc1ccco1`, the inhibition was -21.5% (inactive).
As for `O=C(O)c1ccccc1C(=O)Nc1nc(-c2ccccc2)cs1`, the inhibition was -7.75% (inactive).
As for `CN(C)C(=S)N=c1ssc(=S)n1Cc1ccco1`, the figure is 0.753% (inactive); as for `COc1cccc2c1C(=O)c1c(O)c3c(c(O)c1C2=O)CC(O)(C(C)=NNC(=O)c1ccc(Cl)c(Cl)c1)CC3OC1CC(N)C(O)C(C)O1` (centres undefined), 33.2% (inactive).
`O=[N+]([O-])c1cc(S(=O)(=O)Nc2cccc(Cl)c2)ccc1N=Nc1c(O)[nH]c2ccccc12`: the inhibition was 101% (active).
With `Cc1cccc(S(=O)(=O)CC(=O)Nc2nc(-c3ccccc3)cs2)c1`, the inhibition was -18% (inactive).
With `O=C(O)C(=Cc1ccccc1[N+](=O)[O-])c1ccccc1`, the inhibition is 0.653% (inactive).
With `C=CCNC(=O)c1sc(SC)cc1-c1ccc(Cl)cc1`, the inhibition was 73.9% (active).
With `Cc1nc(-c2ccc(Cl)cc2)sc1C(=O)NN`, the inhibition is 25.2% (inactive).
Take `O=C(NC1=CC(=O)c2ccccc2C1=O)c1ccccc1`: the inhibition is 2.35% (inactive).
As for `COc1cc2[nH]c(O)c(C=O)c2cc1OC`, the inhibition was -52% (inactive).
For the molecule `CCOc1cc(NC(=O)c2ccccn2)c(OCC)cc1NC(=O)c1ccc(OC)cc1`, the inhibition is 72.3% (active).
Turning to `COc1ccc(-n2c(SCC(=O)NCc3cccs3)nnc2-c2ccoc2C)cc1`, the inhibition was -3.66% (inactive).
On to `COc1cccc(C(=O)Nc2cc3c(cc2Br)OCCCO3)c1`, for which the inhibition was 83.6% (active).
Turning to `COc1ccc(/C=N/NC(=O)CNC(=O)c2ccc(S(=O)(=O)N3CCCC3)cc2)c(OC)c1`, the inhibition is 84.2% (active).
For the molecule `COc1ccc(NC(=O)/C(N=Nc2cccc(S(=O)(=O)Nc3ccc(SC(F)F)cc3)c2)=C(\C)O)cc1`, the inhibition is -19.4% (inactive).
Turning to `CCOc1ccc(NC(=O)c2ccc(NC(=O)CN3C(=O)C(=O)N(CC(C)C)C3=O)cc2)cc1`, the inhibition was 75.7% (active).
As for `CCC1(C)COC(c2ccc(OC)c(OC)c2)OC1` (centres undefined), the figure is -11.4% (inactive); as for `CCCn1c(C(O)c2ccc(OCC)cc2)nc2ccccc21` (centres undefined), 14% (inactive); as for `O=S(=O)(Cc1ccc(Cl)cc1Cl)c1ccc(Cl)cc1`, 15.8% (inactive).
As for `Cc1ccc(SCc2c(C(=O)N/N=C/c3cccnc3)nnn2-c2nonc2N)cc1`, the inhibition is -5.04% (inactive).
For the molecule `CC1(C)N=C(N)NC(Nc2ccc(Cl)cc2)=N1`, the inhibition is -10.1% (inactive).
Turning to `CCCCNCCS(=O)(=O)NCc1ccccc1`, the inhibition is -2.76% (inactive).
With `CCOc1cc2ccccc2cc1C(=O)Nc1ccccn1`, the inhibition is 58.6% (inactive).
As for `COc1cc(OC)cc(-c2sc3ccc(OC)cc3c2-c2ccc3cc[nH]c3c2)c1`, the figure is 58.8% (inactive); as for `CC12CCCCC1=CC(=O)CC2` (centres undefined), -0.111% (inactive).
As for `O=C1NCC(Nc2ccccc2)C(=O)N1` (centres undefined), the figure is -24.4% (inactive); as for `COc1ccc(/C=C/C2=CC(C)(C)NC(=S)N2)c(OC)c1`, 78.2% (active).
In the case of `COc1ccc(N2CCC(CNC(=S)Nc3c(C)cccc3C)C2)cc1` (centres undefined), the inhibition is 80.7% (active).
On to `COc1ccc(/C=C2\SC(=N)N(c3ccc(F)cc3)C2=O)cc1`, for which the inhibition is 13.3% (inactive).
In the case of `O=C(O)C(CCc1ccccn1)c1ccccc1` (centres undefined), the inhibition was 11.9% (inactive).
On to `COc1ccc(Nc2ccc3ccccc3c2)cc1`, for which the inhibition was 31.3% (inactive).
As to `CCOc1cc(C(=O)N(Cc2ccccc2)c2ccc(C)cc2)ccc1OCC(=O)N1CCOCC1`, the inhibition was 5.71% (inactive).
For `Cc1ccc(S(=O)(=O)N2CCN(C(=O)COC(=O)/C=C/c3cccc(Cl)c3)CC2)c(C)c1`, the inhibition was -11.6% (inactive).
With `CC[C@]12c3[nH]c4cc(CCC(=O)N(C)C)ccc4c3CCN1C(=O)[C@@H](CC(=O)NCC13CC4CC(CC(C4)C1)C3)C[C@@H]2C(=O)N1CCN(C(=O)C2CC2)CC1`, the inhibition is 1.08% (inactive).
Take `CCOC(=O)N1CCN(CC(=O)Nc2ccc(F)cc2)CC1`: the inhibition is -2.83% (inactive).
Turning to `O=C(Nc1ccccc1Cl)c1ccccc1S(=O)(=O)c1ccccc1[N+](=O)[O-]`, the inhibition was 4.02% (inactive).
With `COc1ccc(CCC(=O)Nc2ccc(Cl)c(S(=O)(=O)N3CCOCC3)c2)cc1OC`, the inhibition is 60.3% (inactive).
As for `O=C1C=C(NS(=O)(=O)c2ccccc2)C(=O)c2ccccc21`, the figure is -17.2% (inactive); as for `O=C(CSc1nc2ccccc2[nH]1)N/N=C/C=C\c1ccccc1[N+](=O)[O-]`, 4.51% (inactive).
As to `CCCc1cc(=O)[nH]c(SCC(=O)c2cc(C)n(CCC)c2C)n1`, the inhibition was 10.7% (inactive).
In the case of `CNc1nc(-c2ccccc2)cc(-c2ccccc2)n1`, the inhibition was 21.8% (inactive).
As for `Cc1ccc(N=C2SCCCN2C(=O)c2cccc(N3C(=O)CCC3=O)c2)cc1Cl`, the figure is 32.4% (inactive); as for `C=CCCC(=O)Nc1nc(C)c(-c2csc(Nc3ccc(Cl)cc3)n2)s1`, 104% (active); as for `Cc1ccc(S(=O)(=O)N2CCN(C(=O)COC(=O)c3c(C)cc(C)cc3C)CC2)c(C)c1`, 20.4% (inactive).
With `CC[C@@H]1Cc2cc(O)ccc2C2=C1c1ccc(O)cc1C[C@H]2CC`, the inhibition was 76.1% (active).
Consider `Cc1ccc(NC(=O)c2ccccn2)cc1S(=O)(=O)N1CCOCC1`, for which the inhibition was -25.4% (inactive).
Take `COc1ccc(C(=O)Nc2cccc(/C=C(/CCC(=O)O)c3nc4ccccc4s3)c2)cc1`: the inhibition was 36.4% (inactive).
For `CCC(C(=O)OCC(=O)Nc1ccccc1-c1ccccc1)c1ccccc1` (centres undefined), the inhibition was -4.74% (inactive).
With `COc1ccc(C(=O)Nc2nc(-c3ccc(OC)cc3)c(-c3ccc([N+](=O)[O-])cc3)s2)cc1`, the inhibition was 32.2% (inactive).
On to `COc1ccc(N=C2C=CC(=O)O2)cc1`, for which the inhibition is -24.8% (inactive).
As for `O=c1[nH]c2c(c(=O)n1-c1ccccc1)CCO2`, the inhibition is 2.86% (inactive).
`Cc1cc([N+](=O)[O-])ccc1NS(=O)(=O)c1ccccc1`: the inhibition is -11.2% (inactive).
In the case of `CCOc1ccc(-n2c(O)c(/C=N/Nc3nc(C)cc(C)n3)c3ccccc3c2=O)cc1`, the inhibition is 34.2% (inactive).
Take `Oc1cccc(CCc2ccccn2)c1`: the inhibition is -0.288% (inactive).
As to `CC(=O)c1ccc(NC(=O)Nc2ccc([N+](=O)[O-])cc2C)cc1`, the inhibition is 26.8% (inactive).
With `Cc1cccc(Nc2nc(-c3ccccc3)cs2)n1`, the inhibition is 52.4% (inactive).
With `CCOc1ccc(NC(=O)c2ccc(NC(=O)COC(=O)c3ccc(NC(=O)CC#N)cc3)cc2)cc1`, the inhibition was 57.5% (inactive).
Turning to `COc1cc(C(=O)N2CCN(S(=O)(=O)c3ccc(C(C)C)cc3)CC2)ccc1OCC(=O)N1CCOCC1`, the inhibition is -10.9% (inactive).
As for `Oc1cccc(/C=N/Nc2ccc(Cl)nn2)c1O`, the inhibition was 10.6% (inactive).
Take `CC(=O)N1CCc2ccc(N)cc21`: the inhibition was 12.2% (inactive).
For `CC(NC(=O)c1ccccc1)C(=O)OCC(=O)Nc1cccc(S(=O)(=O)N2CCCC2)c1` (centres undefined), the inhibition was -1.56% (inactive).
With `COc1cccc(/C=C2\Sc3ccc(C(=O)NCC4CCCO4)cc3N(C)C2=O)c1` (centres undefined), the inhibition is 76.6% (active).
Turning to `C#CCOCCOCCOCCNc1nc(N2CCN(C(=O)Cn3cc(CCO)nn3)CC2)nc(N2CCN(C(=O)Cn3cc(CCCN=C(N)N)nn3)CC2)n1`, the inhibition was -17.5% (inactive).
On to `Cc1cccc(C=CC(=O)c2ccc(Cl)cc2)c1`, for which the inhibition was 0.714% (inactive).
For the molecule `COc1ccc2oc(C(=O)OCC(=O)N(CC(C)C)c3c(N)n(Cc4ccccc4)c(=O)[nH]c3=O)c(C)c2c1`, the inhibition was 71% (active).
As to `CN(C(=O)c1cccc(NC(=O)Cc2cccc(NC(=O)C3CCCN(C(=O)C4CC4)C3)c2)c1)C1CCC1` (centres undefined), the inhibition was 31.6% (inactive).
As to `COc1ccc(-c2csc(Cc3nc(O)cs3)n2)cc1`, the inhibition was 56.2% (inactive).
As for `CCOc1ccc(N/C=C/C(=O)c2cc(OC)c(OC)c(OC)c2)cc1`, the figure is 78.7% (active).
With `O=C1C(Cl)=C(Oc2ccccc2)C(=O)c2ccccc21`, the inhibition is 13.1% (inactive).
Regarding `COc1ccc(Nc2ncc(F)c(N3CCOCC3)n2)cc1`, the inhibition is 22.2% (inactive).
`COc1ccc(C(=O)Cn2nnc(-c3ccc(N4CCOCC4)cc3)n2)cc1OC`: the inhibition is 33% (inactive).
As for `O=C(CC1Sc2ccccc2NC1=O)NNc1ccc(Cl)c(Cl)c1` (centres undefined), the inhibition is 45.6% (inactive).
As for `Cc1cc(C(=O)CSc2nc(N)cc(=O)[nH]2)c(C)n1CCc1ccc(Cl)cc1`, the inhibition was 83.8% (active).
In the case of `CCOc1ccc(C(C)=O)cc1COC(=O)c1cnc(Cl)c(Cl)c1`, the inhibition was -10.9% (inactive).
Take `Cn1cc(C(=O)c2ccc(Cl)cc2Cl)cc1C(=O)NN`: the inhibition is 25.2% (inactive).
On to `CN(C)c1ccc(C(=S)N2CCN(C(=S)Nc3ccc(Cl)cc3)CC2)cc1`, for which the inhibition was 95% (active).
For the molecule `O=C(Nc1ccc2ccccc2c1[N+](=O)[O-])c1ccccc1`, the inhibition is 14.4% (inactive).
As for `O=C1C(=O)N(c2ccccc2)C(c2ccccc2)C1c1ccccc1` (centres undefined), the figure is 3.47% (inactive); as for `COc1ccc(CCNc2nc(-c3cccc(NC(C)=O)c3)cs2)cc1OC`, 75.5% (active); as for `CCOc1ccc(-n2c(O)c(/C=N/c3ccnn3Cc3ccncc3)c3ccccc3c2=O)cc1`, -0.942% (inactive).
